The values below come from PubChem BioAssay.

Experiment [1] in a line: anti-His antibody binders, primary screen, artefact control for SMM control protein annotation, biochemical, small-molecule microarray, 635 nm fluorescence (AID 1128).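 Also: score merges feature fluorescence with signal-to-noise for each printed compound spot.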 The settings on record: anti-His Alexa647 antibody binding, higher = more signal.
In experiment [2] the test system is Human papillomavirus type 1a E7 protein (residues 1-88). Briefly: HPV1a E7 small-molecule binders, primary screen, biochemical, small-molecule microarray, residues 1-88, 635 nm (AID 1129). The settings on record: small-molecule microarray binding, fluorescence 635 nm; higher = more signal.
Experiment [3] has as its target Focal adhesion kinase 1 (Homo sapiens) (UniProt Q05397). Put plainly: small-molecule microarray binders of FAK, primary screen, biochemical, 635/667 nm fluorescence, BSA, DTT (AID 1130).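 Also: composite of spot emission at 667 nm and signal to noise over triplicate slides.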 As to conditions: PTK2 binding, 635 nm fluorescence, higher = more signal.
Experiment [4] concerns Fibrinogen (Alexa647-labelled). Briefly: fibrinogen binders on compound microarrays, profiling panel, artefact control for SMM control-protein annotation, biochemical, small-molecule microarray, 635/667 nm fluorescence (AID 1131).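 Also: z-score merges 667 nm fluorescence with per-spot signal-to-noise over triplicate slides.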 The settings on record: fibrinogen-A647 binding fluorescence, higher = more signal.
The target in experiment [5] is Follistatin (Homo sapiens) (UniProt P19883). Put plainly: follistatin binders on small-molecule microarrays, primary screen, biochemical, small-molecule microarray, 635/667 nm fluorescence (AID 1132). The settings on record: FST binding, 635 nm fluorescence, higher = more signal.
Experiment [6] addresses Fibroblast growth factor 2 (Homo sapiens) (UniProt P09038). Put plainly: FGF2 binders on small-molecule microarrays, primary screen, biochemical, small-molecule microarray, 635/667 nm fluorescence (AID 1133). The settings on record: small-molecule microarray binding, FGF2, fluorescence 635/667; higher = more signal.
Experiment [7] in a line: mitochondrial membrane potential change in A549 cells, profiling panel, cell-based, JC-1 fluorescence, basal, 24 h, 100 nL (AID 1138).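 Also: A549 lung adenocarcinoma cells under basal conditions with no added stimulus; test concentration not given here.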 The settings on record: higher = more signal.
The test system of experiment [8] is Lefty1. Put plainly: Lefty1 binders on small-molecule microarrays, primary screen, biochemical, small-molecule microarray, 635/667 nm fluorescence (AID 1139). As to conditions: small-molecule microarray binding, fluorescence 635/667; higher = more signal.
The subject of experiment [9] is wheat germ agglutinin (Triticum aestivum), Alexa647-labelled. Briefly: wheat germ agglutinin binders on compound microarrays, profiling panel, artefact control for SMM control-protein annotation, biochemical, small-molecule microarray, 635/667 nm fluorescence (AID 1140).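 Also: score merges 667 nm feature emission with signal to noise over triplicate slides.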 The settings on record: WGA-A647 binding, 635 nm fluorescence, higher = more signal.
In experiment [10] the target is Luciferin 4-monooxygenase (Photinus pyralis) (UniProt P08659). Briefly: firefly luciferase enzyme inhibitors, primary screen, biochemical, luminescence, purified enzyme, 2006 set (AID 1141).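 Also: cell-free assay with purified firefly luciferase at 100 ng per well in PBS; test concentration not given here.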 As to conditions: SteadyGlo luminescence, 30 min, higher = more signal, called active from +8 up or from −8 down.
Experiment [11] concerns Wnt5a (protein binding on small-molecule microarray). Briefly: Wnt5a binders on small-molecule microarray, primary screen, biophysical, 635/667 nm fluorescence (AID 1142).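 Also: fluorescence read at 667 nm with signal to noise per printed feature.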 As to conditions: 635 nm fluorescence, higher = more signal.
Experiment [12] can be described thus: cell viability in Huh7 cells, primary screen, cytotoxicity control for HCV replication inhibitor project, CellTiter-Glo luminescence, basal, 48 h (AID 1143).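 Also: Huh7 hepatoma cells carrying a hepatitis C replication reporter with no stimulus; test concentration not given here.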 The settings on record: Huh7 HCV replicon, higher = more signal, called active from +8 up or from −8 down. (In ATP-based viability assays light output follows the ATP content of the culture.)
Experiment [13] in a line: P. aeruginosa biofilm formation inhibitors, primary screen, PAO1 strain, BacTiter-Glo luminescence, LB-PBS (AID 1144). The settings on record: 12 h, higher = more signal.
Experiment [14] is described as follows: CREB reporter modulators without forskolin, primary screen, cell-based, PC12, CRE-LacZ reporter, unstimulated (AID 1145). The settings on record: no forskolin, luminescence, 4.5 h, higher = more signal, called active from +8 up or from −8 down.
The nature of experiment [15]: CREB reporter modulators under forskolin, primary screen, cell-based, PC12, CRE-LacZ reporter, forskolin-stimulated (AID 1146).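 Also: PC12 cells with 6xCRE LacZ reporter stimulated by forskolin 10 µM; beta-galactosidase reporter signal reflecting CREB driven transcription.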 As to conditions: luminescence, 4.5 h, higher = more signal, called active from +8 up or from −8 down.
The target in experiment [16] is Streptavidin (Streptomyces avidinii) (UniProt P22629). Briefly: streptavidin binders on small-molecule microarray, primary screen, artefact control for SMM compound annotation, biophysical, 635/667 nm fluorescence (AID 1147).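 Also: signal reflects streptavidin binding to arrayed compounds as a control protein.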 The settings on record: streptavidin binding, higher = more signal.
The nature of experiment [17]: small-molecule binders of probe aInhba, primary screen, biochemical, small-molecule microarray, 635/667 nm fluorescence (AID 1148).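 Also: score merges 667nm spot fluorescence with signal-to-noise for antibody binding to printed compounds.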 As to conditions: higher = more signal.
The target in experiment [18] is Torsin-1A (Homo sapiens) (UniProt O14656). Put plainly: torsin A binders from cell lysate, primary screen, small-molecule microarray, wild-type, 635/667 nm (AID 1149). As to conditions: COS7 hTOR1A-WT lysate, 635 nm fluorescence, higher = more signal.
Experiment [19] has the same target. Put plainly: small-molecule binders of mutant TOR1A in lysate, primary screen, cell lysate, small-molecule microarray, COS7 lysate, 635/667 nm fluorescence (AID 1150).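 Also: score pools 667 nm emission and signal to noise measuring lysate protein binding.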 As to conditions: COS7 hTOR1A mutant lysate, 635 nm fluorescence, higher = more signal.
Experiment [20] has as its system Sonic hedgehog protein (Shh). Put plainly: small-molecule binders of Shh protein, primary screen, biochemical, small-molecule microarray, 635/667 nm fluorescence (AID 1151).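 Also: Shh protein binding to compounds spotted on small-molecule microarray slides; score combines spot fluorescence intensity with signal-to-noise across triplicate slides.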 As to conditions: small-molecule microarray binding, 635 nm fluorescence; higher = more signal.

Activity calls are given as the source filed them. Unless noted, no rule for the calls is given here.

Luciferin 4-monooxygenase (Photinus pyralis), sequence (P08659 whole entry, looked up): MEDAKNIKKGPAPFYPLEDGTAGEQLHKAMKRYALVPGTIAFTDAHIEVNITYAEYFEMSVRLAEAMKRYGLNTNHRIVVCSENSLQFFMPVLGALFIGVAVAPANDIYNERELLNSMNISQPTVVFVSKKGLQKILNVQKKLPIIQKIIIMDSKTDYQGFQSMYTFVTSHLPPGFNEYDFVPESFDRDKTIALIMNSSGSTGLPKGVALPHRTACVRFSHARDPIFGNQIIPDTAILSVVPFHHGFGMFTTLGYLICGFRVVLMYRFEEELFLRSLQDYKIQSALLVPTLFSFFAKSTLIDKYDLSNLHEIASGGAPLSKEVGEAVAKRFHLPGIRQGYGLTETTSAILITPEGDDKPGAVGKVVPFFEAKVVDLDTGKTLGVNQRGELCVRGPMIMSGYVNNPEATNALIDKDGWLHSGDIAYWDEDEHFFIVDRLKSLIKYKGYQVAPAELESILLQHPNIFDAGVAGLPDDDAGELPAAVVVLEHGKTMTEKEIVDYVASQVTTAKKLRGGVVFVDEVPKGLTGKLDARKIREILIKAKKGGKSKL
Follistatin (Homo sapiens), sequence (P19883 whole entry, looked up): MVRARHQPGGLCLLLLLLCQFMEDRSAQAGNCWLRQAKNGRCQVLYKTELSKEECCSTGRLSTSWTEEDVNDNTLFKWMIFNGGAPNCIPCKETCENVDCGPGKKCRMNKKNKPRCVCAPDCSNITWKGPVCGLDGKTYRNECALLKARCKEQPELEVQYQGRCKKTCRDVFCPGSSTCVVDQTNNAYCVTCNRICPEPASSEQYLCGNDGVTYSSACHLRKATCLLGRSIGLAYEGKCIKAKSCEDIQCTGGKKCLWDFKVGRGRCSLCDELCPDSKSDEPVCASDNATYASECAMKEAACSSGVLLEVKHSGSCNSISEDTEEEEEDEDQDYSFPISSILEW
Torsin-1A (Homo sapiens), sequence (O14656 whole entry, looked up): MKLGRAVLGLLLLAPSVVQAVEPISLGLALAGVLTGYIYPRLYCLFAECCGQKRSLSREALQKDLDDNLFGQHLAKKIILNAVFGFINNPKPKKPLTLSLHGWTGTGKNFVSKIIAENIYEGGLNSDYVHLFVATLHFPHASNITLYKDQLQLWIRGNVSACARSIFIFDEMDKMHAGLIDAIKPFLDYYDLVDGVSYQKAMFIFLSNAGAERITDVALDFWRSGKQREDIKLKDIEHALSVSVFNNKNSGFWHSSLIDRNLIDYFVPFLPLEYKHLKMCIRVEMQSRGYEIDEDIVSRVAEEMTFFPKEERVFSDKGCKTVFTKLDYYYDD
Streptavidin (Streptomyces avidinii), sequence (P22629 whole entry, looked up): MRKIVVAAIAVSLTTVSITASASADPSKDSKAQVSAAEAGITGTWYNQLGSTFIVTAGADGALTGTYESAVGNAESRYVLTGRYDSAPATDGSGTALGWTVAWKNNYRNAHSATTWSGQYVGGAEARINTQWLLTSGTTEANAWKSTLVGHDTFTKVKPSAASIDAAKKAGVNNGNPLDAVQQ
Focal adhesion kinase 1 (Homo sapiens), sequence (Q05397 whole entry, looked up): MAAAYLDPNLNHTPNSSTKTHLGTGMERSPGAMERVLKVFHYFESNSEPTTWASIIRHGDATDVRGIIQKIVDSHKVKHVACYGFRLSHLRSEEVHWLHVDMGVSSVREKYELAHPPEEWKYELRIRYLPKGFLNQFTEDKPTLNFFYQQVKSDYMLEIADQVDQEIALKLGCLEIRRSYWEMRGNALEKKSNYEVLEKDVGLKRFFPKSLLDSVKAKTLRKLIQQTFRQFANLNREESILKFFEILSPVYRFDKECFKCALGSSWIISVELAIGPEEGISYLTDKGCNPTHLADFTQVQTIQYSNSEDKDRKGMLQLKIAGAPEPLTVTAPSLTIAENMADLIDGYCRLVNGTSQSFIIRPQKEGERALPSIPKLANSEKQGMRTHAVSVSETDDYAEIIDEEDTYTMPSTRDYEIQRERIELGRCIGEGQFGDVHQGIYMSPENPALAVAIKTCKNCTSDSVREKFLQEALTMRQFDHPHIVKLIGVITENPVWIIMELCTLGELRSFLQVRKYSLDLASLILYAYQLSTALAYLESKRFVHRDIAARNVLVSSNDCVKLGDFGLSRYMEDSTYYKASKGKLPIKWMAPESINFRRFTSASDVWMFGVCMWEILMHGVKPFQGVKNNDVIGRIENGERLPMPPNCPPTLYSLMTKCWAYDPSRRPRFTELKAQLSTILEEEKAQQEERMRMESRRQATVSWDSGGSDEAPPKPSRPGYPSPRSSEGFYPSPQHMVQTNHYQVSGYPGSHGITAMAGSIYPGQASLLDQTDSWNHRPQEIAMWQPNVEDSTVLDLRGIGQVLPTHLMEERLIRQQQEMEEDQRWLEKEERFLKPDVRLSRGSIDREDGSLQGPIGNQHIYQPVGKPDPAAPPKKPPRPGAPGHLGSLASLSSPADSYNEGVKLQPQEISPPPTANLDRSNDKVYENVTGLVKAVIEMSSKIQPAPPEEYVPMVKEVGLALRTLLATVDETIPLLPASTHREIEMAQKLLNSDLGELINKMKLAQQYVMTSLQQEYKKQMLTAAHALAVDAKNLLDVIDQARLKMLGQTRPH
Fibroblast growth factor 2 (Homo sapiens), sequence (P09038 whole entry, looked up): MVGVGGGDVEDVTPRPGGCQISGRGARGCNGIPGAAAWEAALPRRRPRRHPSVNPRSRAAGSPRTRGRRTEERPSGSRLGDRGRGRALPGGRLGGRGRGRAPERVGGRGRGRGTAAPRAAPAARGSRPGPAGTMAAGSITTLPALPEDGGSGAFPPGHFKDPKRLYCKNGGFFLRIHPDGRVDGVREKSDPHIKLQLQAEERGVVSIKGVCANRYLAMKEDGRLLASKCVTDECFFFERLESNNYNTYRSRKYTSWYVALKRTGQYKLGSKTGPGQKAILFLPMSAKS

Regarding `CCCC[C@@H]1C[C@H]1[C@@H](NC(=O)c1ccco1)c1ccccc1`, the composite z-score in experiment [1] was -0.172; in experiment [2] it was -1; in experiment [3], -0.107; in [4] it was -1.82; in experiment [5] it was -1.64; in experiment [6], -2.17. The composite z-score in experiment [8] was -1.06; in experiment [9] it was -0.0439; in experiment [11] it was -0.609; in [16] it was -1.27; in [17], -0.258; in experiment [18] it was -3.91. Moreover, the composite z-score is -1.3 in [19] and -1.88 in [20]. Also, the z-score is 0.542 in experiment [7]; 0.771 (inactive) in experiment [10]; -2.87 (inactive) in experiment [12]; 0.0548 (inactive) in [13]; 0.783 (inactive) in [14]; -0.787 (inactive) in experiment [15].
On to `COCCOC(=O)N1C(=O)[C@@]2(c3ccccc31)[C@H](C(=O)N1CCCCCCC1)[C@H]1C(=O)O[C@H](c3ccccc3)[C@H](c3ccccc3)N1[C@@H]2c1ccccc1OCCO`, for which the composite z-score worked out at 2.04 in experiment [1]; 1.27 in [2]; 1.26 in experiment [3]; 0.802 in experiment [4]; 1.47 in experiment [5]; 0.662 in [6]. Also, the composite z-score in experiment [8] amounted to 1.47; in experiment [9], 1.53; in experiment [11], 1.09; in [16], 2.79; in experiment [17], 1.76; in experiment [18] it was 1.27. Further, the composite z-score stood at 1.76 in experiment [19] and 1.3 in experiment [20]. The z-score in experiment [7] is -0.647; in experiment [10], 0.131 (inactive); in experiment [12], -2.56 (inactive); in [13] it was -0.699 (inactive); in [14], 0.0384 (inactive); in [15] it was 0.207 (inactive).
In the case of `O=C1C2C=CC(C(O)CCc3ccccc3)N(Nc3ccccc3)C2C(=O)N1c1ccccc1` (stereo not given), the composite z-score in experiment [1] was 1.89; in experiment [2] it was 1.23; in experiment [3], 0.477; in experiment [4] it was 0.889; in [5] it was 0.471; in experiment [6], -0.464. Further, the composite z-score in experiment [8] is 0.38; in experiment [9], 1.44; in experiment [11], 0.742; in [16], 2.32; in experiment [17], 0.372; in experiment [18], 0.143. In addition, the composite z-score in [19] was 0.82; in experiment [20], -0.365. For the same compound, the z-score in experiment [7] was -0.411; in experiment [10] it was -0.0874 (inactive); in experiment [12] it was 0.267 (inactive); in experiment [13], -0.857 (inactive); in experiment [14], 0.819 (inactive); in experiment [15] it was -0.0219 (inactive).
As for `C[N+](C)(C)CCCC[C@@H]1NC(=O)[C@@H]2C[C@H](C(=O)NCCCCCCNC(=O)CS)[C@H](c3cccc(OCCO)c3)N2C1=O`, the composite z-score in experiment [1] was 1.89; in experiment [2], -0.208; in experiment [3] it was -0.379; in experiment [4], 0.552; in experiment [5], 1.27; in experiment [6] it was 1.2. For the same compound, the composite z-score was 1.29 in [8]; 0.585 in experiment [9]; -0.326 in experiment [11]; -1.12 in experiment [16]; -0.231 in experiment [17]; 0.23 in experiment [18]. The figures for the composite z-score in experiment [19] and in experiment [20] were 1.87 and 1.54, respectively. In addition, the z-score in experiment [7] was 0.332; in experiment [10] it was -1.45 (inactive); in experiment [12] it was 0.214 (inactive); in experiment [13], -0.555 (inactive); in experiment [14], -0.671 (inactive); in experiment [15], -0.29 (inactive).
Regarding `CCCC[C@H]1OB(O)C[C@H]2C1=C(COc1ccccc1)C[C@H]1C(=O)N(Cc3ccccc3)C(=O)[C@H]12`, the composite z-score in experiment [1] was found to be 0.755; in experiment [2], 0.692; in experiment [3], 0.314; in experiment [4], 0.817; in experiment [5] it was 0.512; in [6], 0.291. Besides, the composite z-score is 0.872 in experiment [8]; 0.571 in [9]; -0.0155 in experiment [11]; 1.49 in [16]; -0.0136 in experiment [17]; -0.518 in [18]. The composite z-score came out at 0.106 in experiment [19] and 1.76 in [20]. In addition, the z-score in experiment [7] was 0.742; in experiment [10], 0.258 (inactive); in [12], -1.72 (inactive); in experiment [13] it was -0.375 (inactive); in experiment [14], 1.13 (inactive); in [15] it was -0.208 (inactive).
